Assay results from PubChem BioAssay.
A number with no mark means an inactive call. Calls of active or inactive are those of the source.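 Rule for the calls: active = thallium flux through the channel raised or lowered by more than 3 SD from vehicle-only wells, actives on both sides; inactive = the rest.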

System: F380Y/beta4
Assay: modulators of BK channel variants, profiling panel, selectivity assay, cell-based, U2OS BacMam, thallium flux, beta subunits (AID 1259406);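 note: initial slope of Thallos dye fluorescence rise after thallium is added; log ratio against the mean of 0.3% DMSO vehicle wells on the same plate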
Conditions: at 30 µM

Q: Which log fold change Tl+ flux does the source give for CNCCC(Oc1ccc(C(F)(F)F)cc1)c1ccccc1 (stereo not drawn) here?
A: 0.225 (active)

Q: For COc1ccc(/C=C/C(=O)Nc2ccccc2C(=O)O)cc1OC, which log fold change Tl+ flux is on record?
A: -0.0244

Q: Which log fold change Tl+ flux does the source give for COC(=O)[C@H](c1ccccc1Cl)N1CCc2sccc2C1 here?
A: 0.0282

Q: With CC(C)NCC(O)COc1cccc2ccccc12 (stereo not drawn) as the compound, how does the log fold change Tl+ flux read?
A: 0.0503

Q: With O=[N+]([O-])c1cccc2cn[nH]c12 as the compound, how does the log fold change Tl+ flux read?
A: 0.0331

Q: Which log fold change Tl+ flux does the source give for CS(=O)(=O)c1ccc(C2=C(c3ccccc3)C(=O)OC2)cc1 here?
A: -0.000569

Q: Which log fold change Tl+ flux does the source give for Cc1occc(=O)c1O here?
A: 0.0304

Q: Which log fold change Tl+ flux does the source give for CN(C)c1nc(N(C)C)nc(N(C)C)n1 here?
A: 0.0174

Q: With COc1ccc(-c2cc(=O)c3c(OC)c(OC)c(OC)c(OC)c3o2)cc1OC as the compound, how does the log fold change Tl+ flux read?
A: -0.0316

Q: How did the log fold change Tl+ flux turn out when C[N+]1(C)CCCC(OC(=O)C(O)(c2ccccc2)c2ccccc2)C1 (stereo not drawn) was run?
A: 0.0149

Q: For CC1=C(/C=C/C(C)=C/C=C/C(C)=C\C(=O)O)C(C)(C)CCC1, which log fold change Tl+ flux is on record?
A: -0.0711

Q: CCc1ccc(CCOc2ccc(CC3SC(=O)NC3=O)cc2)nc1 (stereo not drawn) was tested. Which log fold change Tl+ flux did it give?
A: 0.017

Q: With CC(C(=O)O)c1ccc(-c2ccccc2)c(F)c1 (stereo not drawn) as the compound, how does the log fold change Tl+ flux read?
A: 0.0328

Q: With CC[C@H]1OC(=O)[C@H](C)[C@@H](O[C@H]2C[C@@](C)(OC)[C@@H](O)[C@H](C)O2)[C@H](C)[C@@H](O[C@@H]2O[C@H](C)C[C@H](N(C)C)[C@H]2O)[C@](C)(OC)C[C@@H](C)C(=O)[C@H](C)[C@@H](O)[C@]1(C)O as the compound, how does the log fold change Tl+ flux read?
A: 0.00789

Q: For C[C@H]1COc2c(N3CCN(C)CC3)c(F)cc3c(=O)c(C(=O)O)cn1c23, which log fold change Tl+ flux is on record?
A: -0.0339

Q: CC(C)NCC(O)COc1ccc(CC(N)=O)cc1 (stereo not drawn) was tested. Which log fold change Tl+ flux did it give?
A: 0.0375

Q: With Cc1cccc(C)c1NC(=O)C1CCCCN1C (stereo not drawn) as the compound, how does the log fold change Tl+ flux read?
A: 0.00629

Q: How did the log fold change Tl+ flux turn out when CCCCC(=O)N(Cc1ccc(-c2ccccc2-c2nn[nH]n2)cc1)[C@H](C(=O)O)C(C)C was run?
A: -0.00671

Q: For Nc1ncnc2c1ncn2[C@@H]1O[C@H](CO)[C@@H](O)[C@@H]1O, which log fold change Tl+ flux is on record?
A: 0.0319

Biological target: Calcium-activated potassium channel subunit alpha-1 (Homo sapiens) + Leucine-rich repeat-containing protein 26 (Homo sapiens) (UniProt Q12791+Q2I0M4)
Sequence (Q2I0M4 whole entry, looked up, one chain of several): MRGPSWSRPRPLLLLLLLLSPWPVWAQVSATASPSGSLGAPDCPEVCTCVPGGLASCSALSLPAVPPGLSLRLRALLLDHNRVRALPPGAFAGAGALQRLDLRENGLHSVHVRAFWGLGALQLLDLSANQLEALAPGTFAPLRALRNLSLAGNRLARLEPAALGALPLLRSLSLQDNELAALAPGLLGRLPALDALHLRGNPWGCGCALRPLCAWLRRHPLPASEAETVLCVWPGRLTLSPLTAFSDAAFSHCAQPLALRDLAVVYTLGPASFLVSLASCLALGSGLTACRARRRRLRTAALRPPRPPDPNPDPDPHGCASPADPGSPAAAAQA
Assay: as above
Conditions: F380Y/Slo1WT/gamma1, at 30 µM

Q: How did the log fold change Tl+ flux turn out when CNCCC(Oc1ccc(C(F)(F)F)cc1)c1ccccc1 (stereo not drawn) was run?
A: 0.0464

Q: Which log fold change Tl+ flux does the source give for COc1ccc(/C=C/C(=O)Nc2ccccc2C(=O)O)cc1OC here?
A: -0.0322

Q: How did the log fold change Tl+ flux turn out when COC(=O)[C@H](c1ccccc1Cl)N1CCc2sccc2C1 was run?
A: -0.0336

Q: CC(C)NCC(O)COc1cccc2ccccc12 (stereo not drawn) was tested. Which log fold change Tl+ flux did it give?
A: -0.019

Q: O=[N+]([O-])c1cccc2cn[nH]c12 was tested. Which log fold change Tl+ flux did it give?
A: 0.0381

Q: Which log fold change Tl+ flux does the source give for CS(=O)(=O)c1ccc(C2=C(c3ccccc3)C(=O)OC2)cc1 here?
A: 0.022

Q: With Cc1occc(=O)c1O as the compound, how does the log fold change Tl+ flux read?
A: 0.0152

Q: With CN(C)c1nc(N(C)C)nc(N(C)C)n1 as the compound, how does the log fold change Tl+ flux read?
A: 0.0168

Q: How did the log fold change Tl+ flux turn out when COc1ccc(-c2cc(=O)c3c(OC)c(OC)c(OC)c(OC)c3o2)cc1OC was run?
A: -0.341 (active)

Q: Which log fold change Tl+ flux does the source give for C[N+]1(C)CCCC(OC(=O)C(O)(c2ccccc2)c2ccccc2)C1 (stereo not drawn) here?
A: -0.0154

Q: With CC1=C(/C=C/C(C)=C/C=C/C(C)=C\C(=O)O)C(C)(C)CCC1 as the compound, how does the log fold change Tl+ flux read?
A: -0.0907 (active)

Q: CCc1ccc(CCOc2ccc(CC3SC(=O)NC3=O)cc2)nc1 (stereo not drawn) was tested. Which log fold change Tl+ flux did it give?
A: 0.0101

Q: Which log fold change Tl+ flux does the source give for CC(C(=O)O)c1ccc(-c2ccccc2)c(F)c1 (stereo not drawn) here?
A: 0.0464

Q: Which log fold change Tl+ flux does the source give for CC[C@H]1OC(=O)[C@H](C)[C@@H](O[C@H]2C[C@@](C)(OC)[C@@H](O)[C@H](C)O2)[C@H](C)[C@@H](O[C@@H]2O[C@H](C)C[C@H](N(C)C)[C@H]2O)[C@](C)(OC)C[C@@H](C)C(=O)[C@H](C)[C@@H](O)[C@]1(C)O here?
A: -0.0843

Q: How did the log fold change Tl+ flux turn out when C[C@H]1COc2c(N3CCN(C)CC3)c(F)cc3c(=O)c(C(=O)O)cn1c23 was run?
A: 0.00221

Q: With CC(C)NCC(O)COc1ccc(CC(N)=O)cc1 (stereo not drawn) as the compound, how does the log fold change Tl+ flux read?
A: -0.00874

Q: With Cc1cccc(C)c1NC(=O)C1CCCCN1C (stereo not drawn) as the compound, how does the log fold change Tl+ flux read?
A: 0.0131

Q: For CCCCC(=O)N(Cc1ccc(-c2ccccc2-c2nn[nH]n2)cc1)[C@H](C(=O)O)C(C)C, which log fold change Tl+ flux is on record?
A: 0.0422

Q: Which log fold change Tl+ flux does the source give for Nc1ncnc2c1ncn2[C@@H]1O[C@H](CO)[C@@H](O)[C@@H]1O here?
A: 0.0271
